Most compounds without a hit are left out; they make up all but 3.2% or so of the library.
SMARCA2 act – SMARCA2 (BRM) function activators, primary screen, cell-based, luminescence, high throughput; MG213 cells, MMTV-luciferase reporter, dexamethasone, overnight; activation, % at 9.1 µM; 370,000 compounds, 1% hits; in the data active = activation above about 7.8%;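 note: 0% = vehicle wells and 100% = reference activator wells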
dFosB activator – activators of delta FosB homodimer, primary screen, biochemical, fluorescence polarization, TAMRA-CDK5 oligo, single point. 340,000 compounds, 0.99% hits. purified delta FosB; percent of positive-control signal above neutral wells. activation, % at 25 µM. AID 493131, 2011. Protein FosB (Mus musculus), P13346;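 active = mean activation above about 17%, with every replicate also reaching it, limit read from the data, passing the limit was not always enough; inconclusive = only one of the two conditions met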
Rtt109 HAT inh – inhibitors of C. albicans Rtt109/Vps75 HAT, primary screen, biochemical, ThioGlo CoA-SH fluorescence, plate reader. purified Rtt109/Vps75, 4 h. 330,000 compounds, 0.16% hits. inhibition, % at 34.9 µM;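 active = inhibition of at least 50% in every replicate; inconclusive = best replicate reaches 50% inhibition but some replicates fall short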
Target sequence (Q5AAJ8 whole entry, looked up): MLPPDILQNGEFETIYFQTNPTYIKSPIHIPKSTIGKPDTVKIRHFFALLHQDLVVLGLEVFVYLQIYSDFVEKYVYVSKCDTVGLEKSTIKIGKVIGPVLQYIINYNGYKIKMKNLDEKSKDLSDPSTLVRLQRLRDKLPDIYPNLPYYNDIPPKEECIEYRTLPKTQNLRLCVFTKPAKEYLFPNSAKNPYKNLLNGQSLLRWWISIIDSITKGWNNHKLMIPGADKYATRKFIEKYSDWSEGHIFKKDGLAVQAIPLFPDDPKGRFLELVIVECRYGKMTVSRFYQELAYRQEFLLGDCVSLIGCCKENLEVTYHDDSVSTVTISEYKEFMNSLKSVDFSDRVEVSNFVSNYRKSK
DYRK1A inh – rat Dyrk1A kinase inhibitors, primary screen, biochemical, single point, plate reader. inhibition, % at 12.5 µM. 310,000 compounds, 0.43% hits. AID 504441, 2011. ADP-Glo luminescence, NFATc1 peptide; in the data active = inhibition above about 50%;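 note: plate controls were vehicle with enzyme for no effect and no enzyme for full effect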
CDK5 p35 inh – inhibitors of human CDK5/p35 kinase, primary screen, biochemical, single concentration; Cyclin-dependent kinase 5 (Homo sapiens) + Cyclin-dependent kinase 5 activator 1 (Homo …; Recombinant CDK5/p35, ADP-Glo luminescence, 60 min; inhibition, % at 10 µM; 330,000 compounds, 0.01% hits;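 active = highest replicate inhibition of at least 50% and at least 75% of replicates reaching 50%; inconclusive = only one of the two criteria met; inactive = both criteria failed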;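 note: plate controls were DMSO neutral control for no effect and GW8510 at 10 µM for full effect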
esBAF inh – Bmi1 luciferase reporter increase in mESCs, primary screen, esBAF inhibitor project, mouse ES cells, Bmi1 luciferase knock-in, single point; 24 h; 100% = twice the neutral-well signal; reporter increase, % at 12.5 µM; 350,000 compounds, 2% hits; AID 602393, 2012; in the data active = activation above about 40%; inconclusive = no clear call, values can overlap the other calls;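 note: 0% = median of the plate's neutral control wells and 100% = double that signal; a rise in the Bmi1 reporter signal indicates esBAF inhibition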
* hit, by the source's call.

Results for O=C(Cc1ccncc1)NCC[C@@H]1CC[C@H](NC(=O)C2CC2)[C@@H](CO)O1 ?
esBAF inh: -4

Results for CCn1c(=NC(=O)c2ccco2)sc2cccc(F)c21 ?
SMARCA2 act: 5; dFosB activator: -29; Rtt109 HAT inh: -3; DYRK1A inh: 5; CDK5 p35 inh: -2; esBAF inh: 70*

How did O=C(CCN1C(=O)/C(=C/c2ccccc2)SC1=S)NNC(=O)c1ccncc1 do in these assays?
SMARCA2 act: 2; dFosB activator: 0; Rtt109 HAT inh: -6; DYRK1A inh: 0; CDK5 p35 inh: 1

Results for O=c1c2c3c(sc2nc2n1CCCCC2)CCCC3 ?
SMARCA2 act: 4; dFosB activator: 2; Rtt109 HAT inh: -9; DYRK1A inh: 2; CDK5 p35 inh: 1; esBAF inh: 50*

What do the screens show for `CCCNC(=O)N[C@@H]1CC[C@H](CCn2cc(C3CC3)nn2)O[C@H]1CO`?
esBAF inh: 1

Results for N#Cc1c(/N=C/c2ccco2)sc2c1CCCCC2 ?
SMARCA2 act: 0; dFosB activator: 6; Rtt109 HAT inh: -3; DYRK1A inh: 7; CDK5 p35 inh: 1; esBAF inh: -1

Results for O=C(Nc1ccc(SC(F)F)cc1)c1ccc2nccnc2c1 ?
SMARCA2 act: -2; dFosB activator: 1; DYRK1A inh: -1; CDK5 p35 inh: -3; esBAF inh: 122*

Results for COc1ccc(CN(C)C[C@@H]2OCCCC[C@@H](C)Oc3ccc(NC(=O)Nc4ccc(C(F)(F)F)cc4)cc3C(=O)N([C@@H](C)CO)C[C@@H]2C)cc1 ?
esBAF inh: -4

How did OC(CNc1ccnc2cc(Cl)ccc12)CNC1CCCCC1 (centres undefined) do in these assays?
SMARCA2 act: 5; dFosB activator: 26*; Rtt109 HAT inh: -6; DYRK1A inh: 6; CDK5 p35 inh: 1; esBAF inh: 2

What do the screens show for `Cc1cc(C)n(CC(C)NC(=O)c2cc(COc3c(F)cccc3F)on2)n1` (centres undefined)?
SMARCA2 act: 0; dFosB activator: -1; Rtt109 HAT inh: 0; CDK5 p35 inh: 1

What do the screens show for `Cc1ccc(C2=NN(C(=S)Nc3ccccc3)C(c3ccco3)C2)cc1` (centres undefined)?
SMARCA2 act: 5; dFosB activator: -7; Rtt109 HAT inh: -2; DYRK1A inh: -4; CDK5 p35 inh: -1; esBAF inh: 80*

What do the screens show for `Cc1cc2[nH]c(=O)c(=O)[nH]c2cc1S(=O)(=O)NC1CCCCC1C` (centres undefined)?
dFosB activator: -5; Rtt109 HAT inh: 7; DYRK1A inh: 57*; CDK5 p35 inh: 3; esBAF inh: 1

Results for C[C@@H]1CN([C@H](C)CO)S(=O)(=O)c2ccc(-c3ccncc3)cc2O[C@H]1CN(C)C(=O)CC1CC1 ?
esBAF inh: 5

What do the screens show for `COc1ccc(CN(C)C[C@@H]2Oc3ccc(NC(=O)Nc4ccc(C(F)(F)F)cc4)cc3C(=O)N([C@@H](C)CO)C[C@H]2C)cc1`?
esBAF inh: -7

How did Fc1cccc(-c2cc3nc4c(c(N5CCC6(CC5)OCCO6)n3n2)CCCC4)c1 do in these assays?
SMARCA2 act: 3; dFosB activator: -9; Rtt109 HAT inh: 23; DYRK1A inh: 8; CDK5 p35 inh: -12; esBAF inh: 52*

What do the screens show for `NC(=O)c1cc(Cc2ccccc2)sc1NC(=O)c1ccco1`?
SMARCA2 act: 7; dFosB activator: 75*; Rtt109 HAT inh: -23; DYRK1A inh: 6; CDK5 p35 inh: 0; esBAF inh: 85*

How did C[C@@H]1CCCCO[C@@H](CN(C)S(=O)(=O)c2cccs2)[C@H](C)CN([C@H](C)CO)C(=O)c2cc(N(C)C)ccc2O1 do in these assays?
esBAF inh: 1

What do the screens show for `Cc1ccc(C(=O)OCC(=O)NC(C)c2ccccc2)s1` (centres undefined)?
SMARCA2 act: -5; dFosB activator: 3; Rtt109 HAT inh: 42; DYRK1A inh: 3; CDK5 p35 inh: -1

Results for C[C@@H]1CCCCO[C@@H](CN(C)Cc2ccc(Cl)c(Cl)c2)[C@H](C)CN([C@@H](C)CO)C(=O)c2cc(NC(=O)Nc3ccc(C(F)(F)F)cc3)ccc2O1 ?
esBAF inh: 4

How did Cc1ccc(-n2ncc3c(NCc4cccnc4)ncnc32)cc1C do in these assays?
SMARCA2 act: 1; dFosB activator: -15; Rtt109 HAT inh: 14; DYRK1A inh: 1; CDK5 p35 inh: 1; esBAF inh: 75*

Results for CN(C)c1ccc(-c2csc(C(O)c3ccc(F)c(F)c3)n2)cc1 (centres undefined) ?
SMARCA2 act: 0; esBAF inh: 45*

What do the screens show for `C[C@@H]1CN([C@@H](C)CO)C(=O)CCCn2cc(nn2)CO[C@@H]1CN(C)C`?
esBAF inh: 3

How did Cc1ccc(Nc2nc(NCc3ccco3)c3ccccc3n2)cc1 do in these assays?
SMARCA2 act: -2; dFosB activator: 58*; Rtt109 HAT inh: 10; DYRK1A inh: 2; CDK5 p35 inh: -1; esBAF inh: -6

Results for O=C(/C=C/c1ccccc1)Nc1cccc(C(=O)NCCCCc2ccccc2)c1 ?
SMARCA2 act: -3; dFosB activator: -5; Rtt109 HAT inh: -6; CDK5 p35 inh: 0; esBAF inh: 43*

What do the screens show for `c1ccc(-c2nccc(-c3ccc(-n4cnc5ccccc54)cc3)n2)cc1`?
SMARCA2 act: -1; dFosB activator: 130*; Rtt109 HAT inh: 5; DYRK1A inh: -1; CDK5 p35 inh: 4; esBAF inh: -1

What do the screens show for `CC1CCN(C(=O)COC(=O)c2n[nH]c3ccccc23)CC1`?
SMARCA2 act: 4; dFosB activator: 0; Rtt109 HAT inh: -12; DYRK1A inh: 2; CDK5 p35 inh: 2; esBAF inh: 58*

How did CCC(=O)Nc1ccc2c(c1)C(=O)N(C)C[C@@H](OC)[C@H](C)CN(C(=O)COC)[C@@H](C)CO2 do in these assays?
esBAF inh: 9

Results for CC(C)CC(=O)Nc1nnc(SCC(=O)Nc2ccc3c(c2)OCO3)s1 ?
SMARCA2 act: 2; dFosB activator: 8; Rtt109 HAT inh: 4; DYRK1A inh: -4; CDK5 p35 inh: 2

How did Cc1ccc(S(=O)(=O)N[C@H]2CC[C@@H](CC(=O)N3CCN(c4ccccc4)CC3)O[C@H]2CO)cc1 do in these assays?
esBAF inh: -9

How did Cc1cccc(NC(=O)c2c(O)c3ccccc3[nH]c2=O)c1 do in these assays?
SMARCA2 act: -2; dFosB activator: 2; Rtt109 HAT inh: 12; DYRK1A inh: 1; CDK5 p35 inh: 0; esBAF inh: 49*
